Sfp inh – blocks B. subtilis Sfp PPTase activity; Q9F4F7; Biochemical Sfp PPTase activity, qHTS; Potency, µM, for inactives: largest response in the series, negative = inhibition, actives largely listed as inhibitors; 310,000 compounds, 3.5% hits;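 also: the enzyme is Sfp with the accession as filed and its product quenches rhodamine fluorescence; 0% = enzyme reaction without inhibitor and -100% = no enzyme wells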
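After 15 min at room temperature with compound, 15 nM Sfp received 5 uM rhodamine-CoA plus 12.5 uM BHQ-2-ybbR (50 mM Hepes pH 7.6, 10 mM MgCl2). Rate came from the fluorescence difference over 30 min, ex 525/em 598 nm.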
IMPase Li inh – membrane-permeable IMPase blocker, potentiated with lithium; Potency, µM (top dose mostly 59.4 µM), for inactives: at the highest dose activity, negative = IMPase inhibition, actives largely listed as inhibitors; CHO-M1 cells, IP1 TR-FRET (IP-One), carbachol + lithium; 210,000 compounds, 0.35% hits;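 also: IP1 builds up when IMPase is blocked and the TR-FRET signal falls; plate controls were basal vehicle for no effect and high inhibitor control for full effect; nearly all actives have a fitted effect of over 50% in size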
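CHO cells stably expressing M1 receptor (2000/well, cultured 16–30 h) treated 30 min at 37C with compound plus low lithium. Cytosolic IP1 by TR-FRET (665/620 ratio and 620 channel) after 10 min lysis; AC50 by Hill fit.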
NPSR antag – antagonists of human neuropeptide S receptor cAMP signaling | CHO-NPSR cells, cAMP TR-FRET, antagonist mode | Potency, µM (top dose mostly 38.3 µM), without a hit: at the top dose activity change, negative = inhibition, actives largely listed as inhibitors | 220,000 compounds, 1% hits | AID 1461; also: % is scaled to controls: 0 for no effect and ±100 for the full control effect; nearly all actives have a fitted effect of over 50% in size
Epigenetic derep – epigenetic control regulation, reporter derepression | 280,000 compounds, 0.2% hits | AID 1865 | Potency, µM (series often up to 53.9 µM), for the others: at the top dose GFP activation, hits mostly activators | murine LDR cells, GFP reporter derepression, 30 h; also: % of control where 0% means no effect; nearly all actives have a fitted effect of over 60% in size
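GFP-positive cell count by laser-scanning cytometry (objects 20–120 um) after 30 h, 37 C compound exposure of murine LDR cells; reporter is CMV-GFP integrated at a silenced locus, inducible by HDAC or DNMT inhibitors.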
GCN5L2 inh – inhibitors of human GCN5L2 histone acetyltransferase. GCN5L2 HAT assay, ThioGlo1 CoA-SH fluorescence. Potency, µM (titrated, usually from 58.9 µM), for inactives: at the highest dose activity change, negative = inhibition, hits mostly inhibitors. 390,000 compounds, 0.21% hits. AID 504327; also: % is scaled to controls: 0 for no effect and ±100 for the full control effect
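Preincubate 20nM GCN5L2 with compound 15 min, RT → add 50uM ThioGlo1 + 75uM H3(1-25) + 70uM acetyl-CoA → read fluorescence 0 and 20 min. Primary qHTS; fluorescent artifacts likely.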
KDM4E inh – JMJD2E (human) inhibition | B2RXH2 | JMJD2E catalytic domain, FDH-coupled NADH fluorescence (FDH is formaldehyde dehydrogenase) | Potency, µM (doses to about 57.1 µM), for inactives: at the highest dose activity change, negative = inhibition, usual class: inhibitors | 230,000 compounds, 1.6% hits; active = well fitted inhibition curve with a large enough effect, not every such curve was filed as active; inconclusive = small, poorly fitted or top-dose-only effect, or another doubt; inactive = no such curve, though single readings can be large or run the other way;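 also: 0% = wells with enzyme and -100% = buffer wells without enzyme; nearly all actives have a fitted effect of over 50% in size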
Target sequence (B2RXH2 1-337 limits assumed): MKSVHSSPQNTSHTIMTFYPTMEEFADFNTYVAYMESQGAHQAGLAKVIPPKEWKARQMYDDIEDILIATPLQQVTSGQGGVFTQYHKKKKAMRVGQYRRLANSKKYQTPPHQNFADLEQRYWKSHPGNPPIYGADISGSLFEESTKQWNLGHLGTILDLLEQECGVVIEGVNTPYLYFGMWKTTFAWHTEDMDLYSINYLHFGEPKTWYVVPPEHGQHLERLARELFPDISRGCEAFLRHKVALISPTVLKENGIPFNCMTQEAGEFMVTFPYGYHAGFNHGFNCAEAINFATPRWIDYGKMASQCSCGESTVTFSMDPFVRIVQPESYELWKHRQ
Active calls of the source: *; ? = inconclusive; . = no result shown; [ ] = dose if it differs, or a comment. Hits are enriched below; roughly 3.6% of the tested compounds scored in any of these assays. Unless noted, calls follow the shape of the dose curve; as a rule, active = well fitted curve in the direction sought with a large enough effect; inconclusive = small, poorly fitted or top-dose-only effect, or another doubt; inactive = no such curve, though single readings can be large; an effect the other way counts as inactive or inconclusive. Potency is read from the fitted curve at half-maximal effect.

SMILES	Sfp inh	IMPase Li inh	NPSR antag	Epigenetic derep	GCN5L2 inh	KDM4E inh
O=C1NC(=O)N(CCC2=CCCCC2)C(=O)/C1=C/c1cccs1	-15%	.	-46%	0%	-10%	-8%
O=C(Nc1ccc(Oc2ccc(Cl)cc2)c(Cl)c1)c1cc(I)cc(I)c1O	-8%	.	.	.	25µM*	.
CCOC(=O)c1c(C)n(Cc2ccc3c(c2)OCO3)c2ccc(O)cc12	-10%	39%[38.3 µM]	-26%[46.1 µM]	-1%	-5%	-22%
O=C(O)C1Sc2[nH]c(=O)sc2C2c3cc(Cl)ccc3OC(=O)C12 (stereo unspecified)	50µM*	-12%[38.3 µM]	-9%[7.67 µM]	1%	-4%	14µM*
CCC1(CC)C(=O)NC(=O)NC1=O	13%	0%	.	-2%	?	.
Cn1cc(C=C2C(=O)NC(=O)NC2=O)c2ccccc21	-28%	.	.	.	-21%	.
O=c1[nH]sc2cc(F)ccc12	3.2µM*	10%	7%	?	4.5µM*	-18%
O=C(Cc1ccccc1)N1CCN(C2CCCC2)CC1	89µM*	15%[38.3 µM]	6%[46.1 µM]	0%	-7%	?
C[C@H](Br)CN(C[C@H](C)Br)c1ccc2c(c1)Cc1ccccc1-2	.	7%	.	.	.	.
CC(O)CN(CCN(CC(C)O)CC(C)O)CC(C)O (stereo unspecified)	79µM*	.	.	.	4%	.
CCOc1ccccc1N1C(=O)NC(=O)/C(=C/c2ccc3c4c(cccc24)CC3)C1=O	56µM*	-8%[38.3 µM]	-28%[46.1 µM]	-1%	-19%	?
Cc1cccc(CN2CCN(Cc3ccc(Cl)cc3)CC2)c1	?	43%[38.3 µM]	-2%[46.1 µM]	3%	-3%	16µM*
NO	.	9%	14%[46.1 µM]	0%	-12%	1.4µM*
CN(C)c1ccc(-[n+]2c(-c3ccccc3)cc(-c3ccccc3)cc2-c2ccccc2)cc1	-1%	22%	13µM*	4%[10.1 µM]	-16%	-6%
c1ccc2cc3c(cc2c1)-c1cccc2cccc-3c12	.	-21%	.	.	.	.
CC(CCC(=O)O)C1CCC2C3CC[C@@H]4CCCC[C@@]4(C)C3CC[C@@]12C (stereo partly specified)	11%	7%	.	0%	?	-3%
CCCCCCCCCCCCCCOS(=O)(=O)O	14%	.	.	.	8.9µM*	.
COc1cccc(N2C(=O)NC(=O)/C(=C/c3ccc4c5c(cccc35)CC4)C2=O)c1	56µM*	0%	-20%	1%	-4%	-3%
CCCC[N+](=O)[O-]	.	8%	.	.	.	.
CN1CCc2cc3c(cc2[C@@H]1O)OCO3	14%	-12%	.	0%[16.9 µM]	7.9µM*	?
COc1cc2c(cc1OC)[C@@H]1C(=O)c3ccc4c(c3OC1CO2)CC(C(C)C)O4 (stereo partly specified)	-23%	10%	.	-1%	-8%	-7%
Cn1c(NN=O)nc2ccccc21	40µM*	5%	40%	11µM*	3%	6%
Cc1cc(C=C2C(=O)N(C)C(=S)N(C)C2=O)c(C)n1C1CCCC1	56µM*	39%[38.3 µM]	?	-1%	2%	-4%
CC(=O)[O-].CC(=O)[O-].CC(=O)[O-].[Cr+3]	.	-11%	.	.	.	.
Fc1cccc(F)c1CN1CCN(c2ccc(Cl)cc2)CC1	3%	.	.	.	-19%	.
O=C(N/N=C/C1C(=O)NC(=S)N(c2ccccc2)C1=O)c1cc(Br)c(O)c(Br)c1 (stereo unspecified)	-13%	3%	-17%	9%	-13%	22µM*
CC(C)C1C(=O)O[C@@H]2CCN3CC=C(COC(=O)[C@](C)(O)[C@]1(C)O)[C@H]23 (stereo partly specified)	23%	.	.	.	-4%	.
O=[N+]([O-])c1ccc(CN2CCN(c3ccc(Cl)cc3)CC2)o1	79µM*	.	.	.	-5%	.
CC1=CC(=O)NP(=O)(Oc2ccc3ccccc3c2)N1 (stereo unspecified)	7.9µM*	-3%[38.3 µM]	-7%[46.1 µM]	10%	32µM*	-9%
Nc1nc2c(ncn2[C@@H]2O[C@H](CO)[C@@H](O)[C@@H]2O)c(=[SH+])[nH]1.O=[N+]([O-])c1ccc(O)[c]([Hg])c1	.	23%	.	.	.	.

Screening results deposited in PubChem by National Center for Advancing Translational Sciences (NCATS).
